Assay outcomes as filed in PubChem BioAssay.
This excerpt belongs to a sample that is enriched for hits.
U2OS ROS induce = inducers of reactive oxygen species in cancer cells. ROS induction (% of piperlongumine), % at 10 µM. U2OS ROS induction, H2DCF-DA fluorescence. 46,000 tested, 2% active; in the data active means ROS induction above about 79%, passing the limit was not always enough; inconclusive means no clear call, values can overlap the other calls;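 further: 0% = DMSO vehicle median and 100% = reference compound median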
PD-1 reversal = reversal of PD-1 mediated T-cell inhibition; primary human CD4 T cells, PD-L1 beads, CellTiter-Glo 96 h; activation, % (test concentration not listed); 29,000 tested, under 10 active; AID 2316; call rule not given here;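 further: 0% = median vehicle wells and 100% = positive control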
YB-1 expression = YB-1 expression inhibition; U2OS, qRT-PCR YB-1 vs CDIP delta delta Cp, 16 h; stronger effect = higher value; zero = DMSO, each unit about twofold; delta delta Cp (YB-1 minus CDIP) (no concentration beside the values); 30,000 tested, 0.37% active; AID 434959;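 active means delta delta Cp rounded down to an integer at or above 3, about 3 SD of DMSO wells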;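 further: higher means less YB-1 transcript or more CDIP transcript relative to DMSO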
MITF inh = MITF inhibition. inhibition, % (concentration not given with the values). TRPM1 promoter luciferase, luminescence, 24 h. AID 2240. 37,000 tested, 0.28% active; in the data active means inhibition above about 85%; inconclusive means no clear call, values can overlap the other calls; inactive means below about 68%;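 further: human melanocyte line stably carrying TRPM1 promoter luciferase reporter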
NOMO-1 viab = STK33 inhibitor candidate reducing NOMO-1 cell viability | NOMO-1 AML viability, CellTiter-Glo luminescence, 72 h | inhibition, % (concentration not given with the values) | 37,000 tested, 7.5% active | AID 2330; in the data active means inhibition above about 80%; inconclusive means no clear call, values can overlap the other calls
* marks the source's active call; other numbers are inactive results; ? = inconclusive; . = no result shown.

SMILES | U2OS ROS induce | PD-1 reversal | YB-1 expression | MITF inh | NOMO-1 viab
CN1Cc2c(ccc3c2OCO3)[C@@H]2[C@H]1c1cc3c(cc1C[C@@H]2O)OCO3 | -8.7 | 0.4 | 0.489 | 22.7 | 138.2*
CC1(C)CC(=O)C2=C(C1)OC(N)=C(C(=O)OC(C)(C)C)C21C(=O)Nc2ccccc21 (stereo unspecified) | 9.5 | 0.9 | -0.0889 | 3.9 | 15.2
COc1cc(C2c3cc4c(cc3CC3COC(=O)C32)OCO4)cc(OC)c1OC (stereo unspecified) | 13.9 | -9.4 | -0.799 | 47.9 | 118.4*
CCOc1cc(CN2CCN(C(=O)COc3ccc(C)cc3)CC2)ccc1OC | 17.6 | 0.9 | -0.0397 | -3.7 | 26.8
CN(C)Cc1c[nH]c2ccccc12 | 5.4 | . | -0.17 | 10.8 | 16.4
CC(C(=O)Nc1ccc(Cl)cc1C(=O)c1ccccc1)N1C(=O)C2C3C=CC(C3)C2C1=O (stereo unspecified) | 20.1 | -4.2 | . | 19.3 | 36.3
CCCC(C)n1[nH]c(=O)c2c1NC(=O)CSC2c1cccc([N+](=O)[O-])c1 (stereo unspecified) | . | 3.1 | . | 6.7 | 15.2
C[C@]12CC[C@H](O)C[C@H]1CC[C@@H]1[C@@H]2CC[C@]2(C)[C@@H](C3=CC(=O)OC3)CC[C@]12O | 0.8 | . | 0.245 | 40.1 | 119.6*
C=CC/C=C\C/C=C\CCCCCCCc1cc(O)cc(O)c1 | -1.6 | 1.4 | -0.342 | 5.8 | 109.2*
CO[C@H]1[C@@H](O)[C@@H](C)O[C@@H](OC2CCC3(C)C(CC[C@@H]4[C@@H]3CCC3(C)C(C5=CC(=O)OC5)C(O)CC43O)C2)[C@@H]1O (stereo partly specified) | 8.3 | -15.7 | 2.11 | 18.7 | 121.3*
Cc1nn(Cc2cccc(C(=O)Nc3ccc4oc(=O)cc(C(F)(F)F)c4c3)c2)c(C)c1Cl | -2.1 | 2.0 | . | 14.7 | 36.6
C/C=C(\C)[C@H](O)[C@H](C)/C=C(C)/C=C/C/C(C)=C/Cc1[nH]c(OC)c(OC)c(=O)c1C | 17.4 | -8.4 | -0.533 | 96.2* | 98.6*
COC[C@H]1OC(=O)c2coc3c2[C@@]1(C)C1=C(C3=O)[C@@H]2CCC(=O)[C@@]2(C)C[C@H]1OC(C)=O | -0.8 | -21.6 | 0.287 | 39.4 | 89.8*
CO[C@H]1[C@@H](O)[C@@H](C)O[C@@H](O[C@@H]2C=C3C(OC(C)=O)CC4(O)C(CC[C@]5(C)[C@@H](C6=CC(=O)OC6)CC[C@]45O)[C@@]3(C)CC2)[C@@H]1O (stereo partly specified) | 7.2 | -29.5 | -0.0702 | 35.5 | 121.5*
CCN1C[C@]2(COC)CC[C@H](O)[C@]34C1[C@H](C[C@H]23)[C@@]1(O)C[C@H](OC)[C@H]2C[C@@H]4[C@@H]1[C@H]2OC(C)=O | 0.5 | . | -0.243 | -1.0 | 7.3
COc1ccc(CCNCc2cc(Cl)cc(Cl)c2OC)cc1OC | 7.2 | -2.8 | . | 7.0 | 15.3
COC1CC(OC2CCC3(C)C(CCC4(O)C3CC(OC(=O)c3ccccc3)C3(C)C(O)(C(C)=O)CCC43O)C2)OC(C)C1OC1CC(OC)C(OC2OC(C)C(O)C(OC)C2O)C(C)O1 (stereo unspecified) | -0.4 | 1.6 | -0.082 | -7.3 | 31.8
COc1cc([C@@H]2c3cc4c(cc3[C@@H](O)C3COC(=O)C32)OCO4)cc(OC)c1O (stereo partly specified) | 41.5 | . | 0.0157 | 43.6 | 101.7*
C/C=C(\C)C(=O)OC1C(C)=C2C(C1OC(=O)CCCCCCC)C(C)(OC(C)=O)CC(OC(=O)CCC)C1(O)C2OC(=O)C1(C)O (stereo unspecified) | 5.0 | -13.9 | -0.67 | 51.0 | 120.4*
Cc1cc(OCc2c(F)cccc2Cl)c2c3c(c(=O)oc2c1)CCCC3 | -3.4 | . | . | . | .
CC(N)Cc1c[nH]c2ccc(OCc3cccs3)cc12 (stereo unspecified) | 98.5* | 2.7 | -1.31 | -1.4 | 33.0
C[C@H]1CC[C@@H]2[C@@H](C)[C@H]3[C@H](C[C@H]4[C@@H]5CC=C6CC(O[C@@H]7O[C@H](CO)[C@@H](O)[C@H](O[C@@H]8O[C@H](CO)[C@@H](O)[C@H](O)[C@H]8O)[C@@H]7O[C@@H]7O[C@@H](C)[C@H](O)[C@@H](O)[C@H]7O)CC[C@]6(C)[C@H]5CC[C@]34C)N2C1 (stereo partly specified) | -25.9 | -4.7 | -0.797 | 51.9 | 109.9*
Cc1ccc(-n2c(CNCc3cccnc3)nc3ccccc3c2=O)cc1 | 12.0 | 2.0 | . | -15.6 | 14.1
O=[N+]([O-])c1ccc(O)c([N+](=O)[O-])c1 | -14.0 | . | 0.271 | 104.8* | -22.7
CC1(C)C(C(=O)Nc2ccccc2C#N)C1(C)C | 57.9 | 0.2 | 0.0676 | 6.1 | 17.5
SMILES | U2OS ROS induce | PD-1 reversal | YB-1 expression | MITF inh | NOMO-1 viab
CC(C)C[C@H]1C(=O)N2CCC[C@H]2[C@]2(O)O[C@](NC(=O)[C@@H]3C=C4c5cccc6[nH]cc(c56)C[C@H]4N(C)C3)(C(C)C)C(=O)N12 | 119.9* | . | 0.363 | -0.8 | ?
c1cncc(C2Nc3ccccc3-n3cccc32)c1 (stereo unspecified) | -4.2 | -6.2 | -0.303 | -31.2 | 72.4
Oc1ccc2c3c1OC1[C@@H](O)CC[C@@]4(O)[C@@H](C2)N(CC2CCC2)CC[C@]314 (stereo partly specified) | -10.7 | . | -0.0564 | -0.5 | 3.3
C[C@@H](CO)NC(=O)C1C=C2c3cccc4[nH]cc(c34)C[C@H]2N(C)C1 (stereo partly specified) | -9.3 | . | -0.268 | -21.0 | 9.7
Cc1c(O)c(C(=O)O)c(O)c2c1[C@H](C)[C@@H](C)OC2=O | 13.9 | 0.5 | 0.384 | 11.0 | -9.1
CC(=O)OC1CCC2(C)C(CC[C@@H]3[C@@H]2CCC2(C)C(C4=CC(=O)OC4)CCC32O)C1 (stereo partly specified) | 43.0 | -15.9 | 0.658 | 11.0 | 108.6*
Cc1ccnc(NC(c2ccccc2[N+](=O)[O-])c2ccc3ccc(C)nc3c2O)c1 (stereo unspecified) | -7.6 | -15.0 | . | 56.7 | 124.1*
C[C@]12CC[C@H](O)C[C@H]1CC[C@@H]1[C@@H]2C[C@@H](O)[C@]2(C)[C@@H](C3=CC(=O)OC3)CC[C@]12O | -6.0 | -18.4 | 0.306 | 17.8 | 97.8*
COc1ccc2c(c1OC)C(=O)O[C@H]2[C@H]1c2cc3c(cc2CCN1C)OCO3 | 7.1 | . | 6.43* | -3.3 | 15.1
CC[C@H]1CN2CC[C@H]1C[C@@H]2[C@@H](O)c1ccnc2ccc(OC)cc12 | 17.7 | 0.5 | -0.169 | -4.0 | 23.0
CN1CCC2=C[C@H](O)[C@H]3OC(=O)c4cc5c(cc4[C@H]3[C@@H]21)OCO5 | -10.1 | . | -0.227 | 3.3 | 25.7
